# In ChEMBL document CHEMBL3988442, “University of Dundee, Small-Polar-MMV Screening Library” (2021):
# Hit rate of the full screen: of about 53,000 compounds, about 900 (1.7%) showed an effect of 50% or more. What follows is part of a selection rich in strong results, with near analogues and random picks from the rest.
# Test system: Mycobacterium tuberculosis
# Assay: Cornell - Phenotypic assay to identify agents that inhibit growth of Mycobacterium tuberculosis
# Type: functional
# Set-up: scale not given: direction of the effect not stated beside the values
# Conditions: 10 mM as filed; unlikely as a test dose
row,Compound,Percent Effect [%]
1,Cc1ccc(C#N)c(N2CC(C)(C)[C@@](C)(O)C2)n1,10.2
2,Cc1nc(Cn2c3c(ccc2=O)CC(NC(N)=O)CC3)cs1 (stereo unspecified),-11.16
3,O=C(CCC(=O)N1CCC(OCc2cccnc2)CC1)c1ccccc1,-10.19
4,Cc1cnn(CC2CN(c3ncnc4ccccc34)CCO2)c1 (stereo unspecified),29.19
5,Cc1ccccc1N1CCN(c2cc(N(C)C)ncn2)C(C)C1 (stereo unspecified),75.02
6,CCOc1ccc(Cc2c(O)nc(SC)n(-c3ccccc3)c2=O)cc1,8.957
7,Cc1noc(Cl)c1CCC(=O)N1CCCCC1Cn1cccn1 (stereo unspecified),-3.884
8,COc1ccc(CN(C)CC(=O)Nc2ccc3[nH]c(=O)[nH]c3c2)cc1F,-12.93
9,O=C(CNc1cc2c(cc1Cl)OCCCO2)NCc1ccc(F)cc1,-2.409
10,CCc1ccc(-c2cc(C(F)(F)F)nc(N3CCC(N)CC3)n2)cc1,105.7
11,CNC(=O)c1cc(C)nc(C2(C)CCCN2c2cc(C)ncn2)n1 (stereo unspecified),-3.041
12,N#CCCn1nc(C(F)(F)F)c2c1CCCC2,-22.61
13,CCN1CCc2nc(N3CCOCC3)nc(NC(C)C)c2C1,16.58
14,Cn1ccc2cc(C(=O)NC3CCOC(C)(C)C3)ccc21 (stereo unspecified),38.28
15,CO[C@@H]1CCC[C@@H](NC(=O)CCCn2cncn2)[C@H]1O,5.133
16,CN(C)C(=O)N1C[C@@H]2CC[C@H](C1)N(C(=O)c1c(Cl)cccc1Cl)C2,3.535
17,O=C(N[C@H]1CN(c2ccncc2)C[C@@H]1C1CC1)C1CCOCC1,6.471
18,Cc1nn(C)c(=O)c2nn(-c3ccc(F)cc3)c(C)c12,2.323
19,COCc1nc2cc(NCc3cc[nH]n3)ccc2o1,106.8
20,CC1c2ccc(F)cc2CCN1C(=O)c1[nH]c(=O)[nH]c(=O)c1N (stereo unspecified),102.4
21,CC(C)c1nn(C)c(N(C)C)c1CNC1CCC(O)CC1 (stereo unspecified),21.48
22,CC(=O)N1C[C@@H]2CN(S(=O)(=O)C3CC3)CCO[C@@H]2C1,-7.882
23,CCCc1nnc(N2CC[C@@](O)(C3CCOCC3)[C@H](C)C2)s1,-20.29
24,CC(C)C[C@H](N)COc1cccc(F)c1Oc1cccc(Cl)c1,106.7
25,c1ccc(C(NCc2nnc(-c3ccco3)o2)C2CCC2)cc1 (stereo unspecified),14.05
26,CN(CCS(=O)(=O)c1cc(Cl)ccc1Cl)CC(=O)Nc1ccc(F)cc1,110.1

row,Compound,Percent Effect [%]
1,Cc1nn(C)c(N(C)C)c1CNCc1nnc2n1CCCCC2.Cl,67.58
2,COc1cccc(CC2CN(C3CC(C)(C)NC(C)(C)C3)CCO2)c1 (stereo unspecified),-51.86
3,Cc1nc([C@@H]2C[C@@H]3CCN(C(=O)Cc4cccc(F)c4)C[C@H]3O2)no1,16.61
4,COCCCN(CCOC)C(=O)Nc1ccc(C)cc1C,-5.189
5,Cc1cccc(CS(=O)(=O)c2nnc([C@@H](N)Cc3ccccc3)o2)c1.Cl,-11.8
6,O=C(Nc1nc2c(s1)CN(S(=O)(=O)C1CC1)CC2)c1cccc(Cl)c1,52.55
7,CC(Cn1cc(Cl)cn1)C(=O)Nc1ccc(CN2CCCCCC2)cc1 (stereo unspecified),-18.96
8,Cc1nonc1CNC(=O)C(C)Oc1cccc(F)c1 (stereo unspecified),53.11
9,Cn1ccc(-c2cc(C(=O)N3CCC(O)CC3)c3ccccn23)n1,-33.58
10,O=C(COc1ccc2c(c1)CCC2)N1CCOCC1c1ncon1 (stereo unspecified),12.9
11,O=C(Nc1cnn(-c2ccccc2Cl)c1)N[C@@H]1C=C[C@H](CO)C1,52.75
12,c1cc(CNc2ncc(-c3cnccn3)c(C3CC3)n2)ccn1,-5.136
13,NC(c1ccccc1)c1ccc(OC(F)F)cc1 (stereo unspecified),11.06
14,CC(C)N(C(=O)Cn1nc2n(c1=O)CCCCC2)C1CCC1,0.8005
15,COc1cccc(-c2cccc(N3CCC(N[C@@H]4CCOC4)CC3)c2)c1,39.62
16,COCC(O)CN(C)C(=O)NCc1ccc(-c2ccn[nH]2)cc1 (stereo unspecified),-4.972
17,CNC(=O)c1cc2ccccc2n1C,-0.05075
18,CCOc1ccc(C(F)(F)F)cc1NC(=O)N1CCNC(=O)C1,13.57
19,O=C(NCCC1=CCCCC1)c1cc(-c2ccc(O)cc2)n[nH]1,22.09
20,CCc1ccc(CN(Cc2ccccc2)CC(C)CO)nc1 (stereo unspecified),46.77
21,CCOCC1CN(Cc2cnn(C)c2)Cc2ncn(C)c21 (stereo unspecified),21.37
22,CC(Oc1cc(Cl)cc(Cl)c1)C(=O)NCCOCC(N)=O (stereo unspecified),-19.42
23,O=C(CN1CCC(c2ccccc2)CC1)NCc1cc2n(n1)CCNC2,-6.243
24,COCC1CN(C(=O)Nc2cc(Cl)cc(Cl)c2)CCO1 (stereo unspecified),13.66
25,CC(C)c1cc(C(=O)NCC2CCCN(c3ncccn3)C2)n(C)n1 (stereo unspecified),10.83
26,CCNC(=O)N(Cc1cccc(OC)c1)C1CCC(O)CC1 (stereo unspecified),21.75

row,Compound,Percent Effect [%]
1,CCNC(=O)CCc1c(C)nc2cc(O)nn2c1C,3.574
2,Clc1ccc(N2CCN(CCCN3CCCCC3)CC2)nc1,25.77
3,CCc1ccc(-c2cn3c(C(=O)NCC(C)C(=O)NC)csc3n2)cc1 (stereo unspecified),9.06
4,CC(C)=CCCC(C)(O)c1cc(C(N)=O)no1 (stereo unspecified),37.88
5,CN1CCN(c2ncccc2N)CC1,-43.88
6,CN(Cc1cccnc1)[C@@H]1CN(c2ccccn2)[C@@H]2CCCO[C@H]12,3.977
7,Cc1noc(NC(=O)c2ccc(Br)cc2)n1,106.9
8,CCN1CCN(c2ccc(NC(C)c3nc(C(C)C)no3)c(C)c2)CC1 (stereo unspecified),73.38
9,Br.Cc1ccc(C(=O)CN(C2=NCCCCC2)c2ccccc2)cc1,29.09
10,COc1ccc(CNC(C)c2ccc(Cl)cc2)c(OC)c1OC (stereo unspecified),4.187
11,CN1CCN(Cn2nc(-c3cccs3)ccc2=O)CC1,17.93
12,Cc1cccc(NC2CCN(C(=O)Nc3cc(F)cc(F)c3)CC2)n1,-33.08
13,Cc1oc(-c2ccsc2)nc1CC(=O)NCC(C)(C)CN(C)C,3.653
14,Cc1nc(N)cc(C2(C)CCCNC2)n1 (stereo unspecified),52.22
15,COc1ccc(NC(=O)NCC(C)N2CCc3ccccc32)cc1 (stereo unspecified),13.58
16,Cc1csc(C(Cc2ccsc2)NC(=O)CN(C)Cc2cccnc2)n1.Cl (stereo unspecified),14.48
17,O=C(Nc1ccccn1)NC(CCCO)c1ccccc1 (stereo unspecified),-24.69
18,CCN(CC)CCNS(=O)(=O)c1cccc(CSC)c1,5.575
19,CN(C)c1nc2n(c(=O)n1)CCN2C(=O)Nc1ccc(Cl)cc1,-48.51
20,CCC(=O)N1CCC(c2cc(Nc3ncccn3)nc(C)n2)C1 (stereo unspecified),-34.07
21,COc1cc(CNCc2ccc(C(C)O)cc2)cc2c1OCO2 (stereo unspecified),3.367
22,CCCN(CC1CC1)C(=O)Nc1ccc(N2CCSCC2)cc1C,108.2
23,CCOCC1CN(Cc2ccc(OC)cc2)Cc2nn(C)cc21.O=C(O)C(F)(F)F (stereo unspecified),-10.16
24,Cc1noc(CCCNC(=O)CNC(=O)c2cc3ccccc3[nH]2)n1,17.25
25,Cl.O=C(NCCO)c1sc2ncccc2c1C1CNCCO1 (stereo unspecified),5.786
26,O=C(CC1CCCC1)NCCS(=O)(=O)N1CCN(c2ccccn2)CC1,-6.415

row,Compound,Percent Effect [%]
1,CCc1nnc(NC(=O)c2c3c(nn2C2CCS(=O)(=O)C2)CCC3)s1 (stereo unspecified),-18.44
2,Cc1ccc(CN2CC[C@@H]3[C@@H]2CCN3C(=O)Cc2cccs2)o1.O=C(O)C(F)(F)F,2.395
3,Cc1nc(-c2cccc(N3CCC(NC4CCOCC4)CC3)c2)cs1,35.61
4,CCCn1nccc1C(=O)Nc1nc(C)c(C)s1,63.52
5,CCS(=O)(=O)Nc1cnn(Cc2cccc(Cl)c2)c1,-14.58
6,CC(C)[C@H](NC(=O)N1CCN(c2ccc(Cl)cc2)CC1)C(=O)NC1CC1,4.583
7,CCOC(=O)[C@@H]1[C@@H](O)C(=O)N(C)C12CCN(C(=O)OC)CC2,-16.14
8,COc1c(CNCC(O)c2ccccc2F)c(C(C)C)nn1C (stereo unspecified),-39.06
9,COCCC1COC2(CCN(C(=O)c3ccncc3)CC2)C1.O=C(O)C(F)(F)F (stereo unspecified),-13.79
10,COc1ccc(CNCCc2ccn(-c3ccccc3)n2)cc1O,107.6
11,O=C(NCCN1CCc2ccccc21)c1cc(-c2ccc(O)cc2)n[nH]1,53.46
12,Cc1[nH]nc2ncc(C(=O)N3CCCC3c3noc(C(C)C)n3)cc12 (stereo unspecified),24.5
13,CCCN(CCn1c(=O)oc2ccccc21)CC1CC1,69.63
14,O=C1C(CS(=O)(=O)Nc2ccc(Br)cc2)=NC(=O)n2cccc21,17.38
15,O=S(=O)(NCCNc1cc(-n2cccc2)ncn1)c1cccs1,51.47
16,CC(=O)N1CCCC1CCc1ccnc(-c2cncnc2)c1 (stereo unspecified),56.86
17,O=C(c1ccncc1)N1CCC(Cc2cnc3[nH]ccc3c2)CC1,-105.2
18,N#Cc1ccc(NC2CCN(c3ncccn3)CC2)cc1Cl,33.47
19,COCCn1ccc(=O)c(OCC(=O)Nc2cccc(OC)c2)c1C,-5.179
20,Cc1nn(C)c(C)c1NC(=O)CN1CCOC(CN(C)C)C1 (stereo unspecified),13.8
21,Cc1ccc(S(=O)(=O)Nc2ccc(-n3cccc3C(=O)O)c(C)c2)s1,77.19
22,Cn1nc(-c2cccc(Cl)c2)c(Br)c1C(=O)O,24.18
23,CN(C(=O)c1ccon1)[C@@H]1CCC[C@@H](Oc2ccccc2)[C@@H]1O,-13.46
